Compounds without any hit were thinned out: in the full panel of roughly 83,000, 20% have a hit.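 96-well plates, one dose, 48 hours. Percent growth reported; active if below 10.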 Unmarked numbers belong to inactive results. Active and inactive are the calls of the source.
Experiments:
Test in all cases: NCI-60 one-dose screen, 48 h (100 = growth as untreated, 0 = no growth, -100 = all killed)
Details in all cases: 10 µM unless noted
[1] = test system: HCT-15 colon
[2] = test system: HT29 colon
[3] = test system: SNB-75 CNS
[4] = test system: SNB-19 CNS
[5] = test system: U251 CNS
[6] = test system: PC-3 prostate
[7] = test system: SK-MEL-5 melanoma
[8] = test system: UACC-62 melanoma
[9] = test system: LOX IMVI melanoma
[10] = test system: SK-MEL-28 melanoma
[11] = test system: SK-MEL-2 melanoma
[12] = test system: EKVX NSCLC
[13] = test system: SN12C renal
[14] = test system: UO-31 renal
[15] = test system: TK-10 renal
[16] = test system: ACHN renal
[17] = test system: CAKI-1 renal
[18] = test system: A498 renal
[19] = test system: CCRF-CEM leukemia
[20] = test system: MOLT-4 leukemia

| SMILES | growth [1] | growth [2] | growth [3] | growth [4] | growth [5] | growth [6] | growth [7] | growth [8] | growth [9] | growth [10] | growth [11] | growth [12] | growth [13] | growth [14] | growth [15] | growth [16] | growth [17] | growth [18] | growth [19] | growth [20] |
| --- | --- | --- | --- | --- | --- | --- | --- | --- | --- | --- | --- | --- | --- | --- | --- | --- | --- | --- | --- | --- |
| O=C(O/C(=C/c1ccccc1)C(F)(F)F)c1ccccc1 | 114% | 110% | 92.7% | 110% | 102% | 104% | 102% | 100% | 99.1% | 116% | 103% | 103% | 99.3% | 102% | 103% | 110% | 99% | 88.7% | 106% | 7.51% (active) |
| COc1cc(CN(c2ccc(C)cc2)C2OC(=O)c3ccccc32)cc(OC)c1OC (stereo not given) | 6.19% (active) | 18.9% | 6.43% (active) | 38.6% | 32.3% | 51.8% | 19.9% | 45.9% | 42.7% | 51.8% | 55% | 71.8% | 50.1% | 59.7% | 93.3% | 56.3% | 49.3% | 51.7% | 11.5% | 17.9% |
| CN(C)CCCN1c2ccccc2CCc2ccccc21 | 96.6% | 83.5% | 50.8% | 94.1% | 91.6% | 82.8% | 75.3% | 94% | 106% | 102% | 105% | 107% | 80.1% | 83.2% | 93.3% | 91.4% | 84.6% | 124% | 97.6% | 83.7% |
| Oc1ccc(-c2nc3ccccc3s2)cc1CN(Cc1ccccn1)Cc1ccccn1 | 15.2% | 25.7% | 38.7% | 20.5% | 8.51% (active) | 30.3% | -67.4% (active) | 8.93% (active) | 2.31% (active) | 33.1% | 3.08% (active) | 5.39% (active) | 20.3% | -31.8% (active) | 2.77% (active) | 4.42% (active) | -15.8% (active) | 31.9% | 6.5% (active) | 2.86% (active) |
| COc1cc2c(c(OC)c1O)C(=O)C(OC)C(c1ccc(O)c(O)c1)O2 (stereo not given) | 3.6% (active) | 46.8% | -8.14% (active) | 21% | 15.4% | -22.3% (active) | -23.6% (active) | 29.3% | 12.9% | 56.2% | 46.9% | 46.8% | 26.6% | 44.8% | 66.1% | 21.6% | 28.4% | -18.3% (active) | -5.15% (active) | 9.18% (active) |
| O=C1/C(=C/N2N=C(c3ccc(Cl)cc3)CC2c2ccccc2O)SC(=S)N1c1cccc(C(F)(F)F)c1 (stereo not given) | 43.5% | 37.6% | 38.4% | 71% | 45.1% | 23.6% | 79.7% | 52.3% | 48.3% | 73.9% | 90.7% | 52.5% | 52.6% | 24.9% | 78.3% | 55.3% | 55.5% | 65.8% | 30% | 8.36% (active) |
| C=C1C(=O)O[C@H]2[C@H]1CC/C(COC(=O)NCc1[nH]nc3ccccc13)=C\CC[C@@]1(C)O[C@@H]21 | 5.35% (active) | -32.6% (active) | 64.9% | 67.8% | 27.5% | 28.8% | 25.7% | 16.5% | -17.2% (active) | 30.3% | 30.9% | 50.1% | 35.4% | 71.5% | -4.85% (active) | 14.4% | 16.6% | 94.3% | -6.22% (active) | -12.7% (active) |
| CCCCCCCCCCCCCC1=NC(C)(C)CN1C(C)C | -65.1% (active) | -57.5% (active) | -41.1% (active) | 28.9% | -63.5% (active) | -37.6% (active) | -86.7% (active) | -70.8% (active) | -74.1% (active) | -73% (active) | -66.3% (active) | -2.5% (active) | 9.87% (active) | -65.1% (active) | -73% (active) | -67.2% (active) | -67% (active) | 87.7% | -44.1% (active) | -58.5% (active) |
| COc1ncnc2[nH]cc(CN3CCN(c4ccc(F)cc4)CC3)c12 | 104% | 91.2% | 100% | 102% | 99.2% | 100% | 103% | 106% | 106% | 114% | 103% | 97.9% | 102% | 94.3% | 90.1% | 104% | 98.8% | 80% | 97.1% | 105% |
| Cc1ccc(NC(=O)c2sc3nc4c(cc3c2N)C(=O)CCC4)cc1Cl | 97.3% | 97.5% | 110% | 114% | 97.9% | 104% | 102% | 108% | 99.2% | 108% | 112% | 86.2% | 119% | 111% | 96.5% | 109% | 85.9% | 97.9% | 104% | 108% |
| CCCCc1nc(Cl)c(C2CC(c3ccc(S(N)(=O)=O)cc3)=NN2c2ccc(C#N)cc2)[nH]1 (stereo not given) | 97% | 100% | 87.5% | 84.9% | 76.7% | 69.4% | 78.3% | 68% | 86.6% | 107% | 91% | 89.5% | 83% | 70.5% | 100% | 101% | 67.6% | 74.2% | 86.8% | 76.1% |
| COc1ccc(-c2cc(C(=O)Nc3ccc(Br)cc3)nc3[nH]c(=O)sc23)cc1 | 37% | 50.1% | 78.4% | 36.5% | 28.8% | 34.8% | 8.56% (active) | 8.05% (active) | 36.7% | 38.5% | -5.01% (active) | 37.2% | 20.4% | 28.6% | 19.9% | 54.8% | 34.6% | -2.87% (active) | 29.8% | 27.8% |
| O=C1/C(=C/c2cc(F)cc(F)c2)Cc2cc(F)cc(F)c21 | 95.4% | 92.3% | 93.9% | 86.8% | 104% | 88.1% | 76.8% | 85.6% | 86.8% | 96.7% | 93.7% | 88% | 106% | 70.9% | 102% | 92.7% | 77.6% | 90.2% | 110% | 87.3% |
| O=C(c1ccccc1)C(CCc1ccccn1)CCc1ccccn1 | 96.6% | 96.7% | 106% | 94.1% | 101% | 86.8% | 100% | 86.1% | 95.8% | 106% | 96.1% | 107% | 95.7% | 75.1% | 97.3% | 106% | 106% | 100% | 95.3% | 99% |
| COc1ccc(CC2c3cc(OC)c(OC)cc3CC[N+]2(C)CCC(=O)OCCCCCOC(=O)CC[N+]2(C)CCc3cc(OC)c(OC)cc3C2Cc2ccc(OC)c(OC)c2)cc1OC (stereo not given) | 102% | 96% | 63.4% | 104% | 93.4% | 90.3% | 87.4% | 93.3% | 81% | 99.8% | 98.7% | 101% | 81.2% | 66.2% | 124% | 97.1% | 87.4% | 66% | 94.1% | 80.4% |
| Nc1c(N)c2ccccc2c2ccccc12 | 111% | 108% | 84.8% | 104% | 106% | 89.5% | 107% | 95% | 101% | 110% | 106% | 92.6% | 99.5% | 69.1% | 119% | 111% | 89% | 113% | 104% | 100% |

— PubChem BioAssay (NCI)
